{"source": "PubChem BioAssay AID540308", "about": "(The Scripps Research Institute Molecular Screening Center, 2011)", "note": "Screen size: about 360,000 compounds; about 3,500 (0.97%) were called active. This excerpt belongs to a sample that is enriched for actives. Unmarked numbers belong to inactive results.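 How the source made its calls: active means activation above a per-plate cutoff, the mean activation of sample wells on that plate plus 3 SD (cut at about 8% in these data); inactive means the rest.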", "data": [{"biological_target": "Melanocortin receptor 4 (Homo sapiens) (UniProt P32245)", "sequence (P32245 whole entry, looked up)": "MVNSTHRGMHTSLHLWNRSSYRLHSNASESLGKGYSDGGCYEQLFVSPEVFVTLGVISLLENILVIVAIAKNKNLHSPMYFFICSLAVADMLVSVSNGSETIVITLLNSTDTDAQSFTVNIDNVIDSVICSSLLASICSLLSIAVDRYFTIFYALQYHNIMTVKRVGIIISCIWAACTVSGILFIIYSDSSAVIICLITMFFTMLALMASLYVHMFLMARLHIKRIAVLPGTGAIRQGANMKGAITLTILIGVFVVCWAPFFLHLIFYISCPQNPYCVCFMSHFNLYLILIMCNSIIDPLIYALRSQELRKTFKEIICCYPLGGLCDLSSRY", "assay": "MC4R agonists recruiting beta-arrestin, primary screen, cell-based, luminescence, agonist arm of biased-ligand search (AID 540308)", "conditions": "U2OS MC4R beta-arrestin complementation, at 8.9 µM, hits give high values, percent of melanotan II response, DMSO zero", "values": [{"smiles": "O=C(NCCc1ccc(Cl)cc1Cl)c1cc([N+](=O)[O-])c[nH]c1=O", "activation": "-2.62%"}, {"smiles": "CCN(CC)S(=O)(=O)c1ccc(C)c(NC(=O)COc2ccc(Br)cc2Cl)c1", "activation": "13.4% (active)"}, {"smiles": "Cn1cccc1C(=O)NNC(=O)COc1ccc(Br)cc1", "activation": "-1.12%"}, {"smiles": "O=C1/C(=C\\c2ccccc2Cl)SC(=S)N1CCC(=O)N1CCCc2ccccc21", "activation": "-0.74%"}, {"smiles": "COc1cc(/C=C2\\Oc3ccc(C#Cc4ccc(O)cc4)cc3C2=O)cc(OC)c1", "activation": "10.2% (active)"}, {"smiles": "O=C(CCN1CCCCC1)N=Nc1c(O)[nH]c2ccccc12", "activation": "-1.11%"}, {"smiles": "O=C(NC1CCCCCC1)c1cccnc1Sc1ccc(Cl)cc1", "activation": "10.7% (active)"}, {"smiles": "COC(=O)Cn1nc(-c2ccccc2)c2cc(Cl)ccc21", "activation": "-2.4%"}, {"smiles": "COc1ccc(Nc2oc(-c3ccccc3Cl)nc2C#N)cc1", "activation": "13.3% (active)"}, {"smiles": "O=C(O)c1ccc(/C=N/NC(=S)NCc2ccccc2)cc1", "activation": "0.6%"}, {"smiles": "Cc1ccc(NC(=O)NC(=O)N(C2CCCCC2)S(=O)(=O)c2ccccc2)cc1", "activation": "9.21% (active)"}, {"smiles": "COc1ccc(CCNC(=O)Nc2ccc3c(c2)c(=O)n(C)n3C)cc1OC", "activation": "1.3%"}, {"smiles": "C=CCn1c(SCCOc2ccc(OC)cc2)nnc1C(NC(=O)c1ccc(OC)cc1)C(C)C", "note": "(configuration not stated)", "activation": "2.5%"}, {"smiles": "CC1(C(=O)NCc2ccc(F)c(F)c2)Cc2c(-c3ccc4c(c3)OCO4)ccnc2O1", "note": "(configuration not stated)", "activation": "-2.86%"}, {"smiles": "CCCC(=O)N1CCC1(C)C(=O)Nc1ccc(-n2cncn2)cc1", "note": "(configuration not stated)", "activation": "0.24%"}, {"smiles": "Cc1ccc(Nc2nnc(SCC(=O)c3cc4ccccc4o3)s2)cc1C", "activation": "11% (active)"}, {"smiles": "CN(C)C(=O)c1cccc(-c2cnc3c(NC=O)cc(-c4ccc(F)cc4)cn23)c1", "activation": "11.3% (active)"}, {"smiles": "COc1ccc(CNC(=O)c2ccc(-c3cccnc3)c3ccoc23)cc1OC", "activation": "1.26%"}, {"smiles": "Cc1ccc(NC(=O)O/N=C/c2cccc([N+](=O)[O-])c2)cc1", "activation": "-5.02%"}, {"smiles": "CSc1ccc(CN2CCC2(C)C(=O)Nc2ccc(C)c(O)c2)cc1", "note": "(configuration not stated)", "activation": "-0.16%"}, {"smiles": "Cc1nc2c(OCc3ccc(Cl)cc3Cl)cccn2c1N(C)CC1CC1", "activation": "-3.94%"}, {"smiles": "CN(C)C(=O)c1cccc(-c2cnc3c(NC=O)cc(-c4ccc(C(=O)N5CCOCC5)cc4)cn23)c1", "activation": "3.87%"}, {"smiles": "O=C(CCCOc1ccccc1)NCc1ccco1", "activation": "-0.5%"}, {"smiles": "CCCCNc1c(-c2cccc(Sc3ccc(OC)cc3)c2)nc2ccccn12", "activation": "13.9% (active)"}, {"smiles": "O=C(NCc1cccnc1)c1cc(C2CCCCN2C(=O)CCc2ccccc2)on1", "note": "(configuration not stated)", "activation": "-1.7%"}, {"smiles": "N#Cc1ccccc1CN1C(=O)S/C(=C/c2cccn2-c2cccc(C(=O)O)c2)C1=O", "activation": "1.23%"}, {"smiles": "CN1C[C@@H](CO)O[C@@H](n2cnc3c(N4CCN(CCO)CC4)ncnc32)C1", "activation": "-0.08%"}, {"smiles": "CCNC(=O)C1(C)CCCN(C(=O)c2c(C)noc2C)C1", "note": "(configuration not stated)", "activation": "0.77%"}, {"smiles": "CC(=O)c1ccc(NC(=O)c2sc3nc4n(c(=O)c3c2C)CCCCC4)cc1", "activation": "-2.88%"}, {"smiles": "Cc1cccc2sc(N(CCCN(C)C)C(=O)CCS(=O)(=O)c3ccccc3)nc12", "activation": "-2.28%"}, {"smiles": "CCn1c(C(O)c2cc(OC)ccc2OC)nc2ccccc21", "note": "(configuration not stated)", "activation": "-1.32%"}, {"smiles": "Cc1nc2c(OCc3cccc(Cl)c3)cccn2c1N(C)CC1CC1", "activation": "-0.13%"}, {"smiles": "O=C(CCCCCN1C(=O)c2cccc3cccc(c23)C1=O)NCc1ccco1", "activation": "19.2% (active)"}, {"smiles": "CCCNC(=O)c1cc(C2CCCCN2S(=O)(=O)c2ccc(C#N)cc2)on1", "note": "(configuration not stated)", "activation": "0.19%"}, {"smiles": "CNC(=S)N/N=C/c1ccc(OCc2ccccc2)c(Br)c1", "activation": "8.56% (active)"}, {"smiles": "CC(c1ccco1)N(C(=O)Nc1ccccc1)C1CCCCC1", "note": "(configuration not stated)", "activation": "-3.36%"}, {"smiles": "CC(C)(C)C(=O)Nc1ccc(C(=O)N/N=C/c2ccccc2OC(=O)c2ccc(Cl)cc2Cl)cc1", "activation": "-0.61%"}, {"smiles": "N#Cc1nc(-c2cccc3ccccc23)oc1N", "activation": "-1.15%"}, {"smiles": "CCCNC(=O)C1(C)CCN(C(=O)c2ccc(F)cc2Cl)C1", "note": "(configuration not stated)", "activation": "0.56%"}, {"smiles": "CCNC(=O)C1(C)CCN(C(=O)c2ccccc2)C1", "note": "(configuration not stated)", "activation": "1.33%"}, {"smiles": "CC(=O)Nc1cncc(-c2ccccc2CO)n1", "activation": "-1.61%"}, {"smiles": "Cc1ccccc1S(=O)(=O)NC(=O)C1(C)CCN1C(=O)C1(c2ccc(Cl)cc2)CC1", "note": "(configuration not stated)", "activation": "0.06%"}, {"smiles": "O=C(/C=C/c1c(Cl)cccc1Cl)NCc1ccccc1", "activation": "19.2% (active)"}, {"smiles": "CCc1ccc(CN(C)C(=O)C2CCC(=O)N(Cc3cccc(OC)c3)C2)nc1", "note": "(configuration not stated)", "activation": "-1.43%"}, {"smiles": "CCOc1ccc2c(c1)cc(CN(C(=O)CC)C1CCCCC1)c1nnnn12", "activation": "0.48%"}, {"smiles": "COC(=O)c1ccc(S(=O)(=O)N2CCC(c3nc4ccccc4o3)CC2)cc1", "activation": "-0.95%"}, {"smiles": "COc1cc(C#Cc2ccc3cc(CCCO)oc(=O)c3c2)cc(OC)c1", "activation": "-2.63%"}, {"smiles": "Cc1ccccc1-c1csc(C(O)c2cccc(Cl)c2)n1", "note": "(configuration not stated)", "activation": "-1.62%"}, {"smiles": "CC(C)c1ccc(Nc2nnc(SCC(=O)c3nnc(-c4ccccc4)o3)s2)cc1", "activation": "-0.71%"}, {"smiles": "CSc1ccc(/C=N\\NC(=O)COc2ccc(Cl)cc2Br)cc1", "activation": "36.4% (active)"}, {"smiles": "COc1ccc(-c2ccc(C(=O)NC(C)C)c3occc23)c(C)c1", "activation": "1.66%"}, {"smiles": "CCCOc1ccc(F)cc1-c1cc(C(=O)Nc2ccc(F)cc2)[nH]n1", "activation": "0.53%"}, {"smiles": "O=C(Nc1nnc([C@H]2C[C@H](O)[C@@H](CO)O2)s1)c1cccc(Cl)c1", "activation": "0.51%"}, {"smiles": "CCOc1ccc(Cl)cc1-c1cc(C(=O)NCc2cccs2)[nH]n1", "activation": "1.31%"}, {"smiles": "Cc1ccc(NC(=O)Nc2cc(-c3ccccc3)nn2C)cc1Cl", "activation": "-0.42%"}, {"smiles": "Cc1ccc(Sc2ccc(NC(=O)c3ccc(F)cc3)cc2C#N)cc1", "activation": "17% (active)"}, {"smiles": "Oc1c(Br)cc(/C=N/NC(=S)NCC2CCCO2)cc1Br", "note": "(configuration not stated)", "activation": "-1.36%"}, {"smiles": "CCOc1ccc(CNC(=O)C2CCCN(c3nnc(C)c4c(C)n(-c5ccccc5)nc34)C2)cc1", "note": "(configuration not stated)", "activation": "5.34%"}, {"smiles": "COc1ccc(NC(=O)C2Cc3c(-c4cccc(NC(C)=O)c4)ccnc3O2)cc1OC", "note": "(configuration not stated)", "activation": "-0.44%"}, {"smiles": "COc1ccc(C(N)c2csc(NC(=O)Nc3cccc(C(F)(F)F)c3)n2)cc1", "note": "(configuration not stated)", "activation": "9.99% (active)"}, {"smiles": "CCc1nc2c(OCCOc3ccccc3)cccn2c1N(C)C(=O)c1cccs1", "activation": "0.14%"}, {"smiles": "CNc1cc(-c2c(OC)cccc2OC)ncn1", "activation": "0.41%"}, {"smiles": "COc1cc(C(=O)OC(C)C(=O)NCC2CCCCC2)cc(NC(=O)c2ccco2)c1OC", "note": "(configuration not stated)", "activation": "13.3% (active)"}, {"smiles": "CCN(CC(=O)Nc1c(F)cccc1F)C(=O)c1ccc(S(=O)(=O)N2CCCCC2)cc1", "activation": "-2.71%"}, {"smiles": "CC1(C(=O)NS(=O)(=O)c2cccc(F)c2)CCN1C(=O)c1cccc2ccccc12", "note": "(configuration not stated)", "activation": "-0.68%"}, {"smiles": "COc1cc(F)ccc1-c1cc(C(=O)NCC2CCCCC2)[nH]n1", "activation": "1.24%"}, {"smiles": "Cc1ccc(/C=N/NC(=O)COc2ccccc2-c2ccccc2)cc1", "activation": "1.38%"}, {"smiles": "COc1cccc(/C=C2\\SC(=S)N(CCCC(=O)N3CCOCC3)C2=O)c1", "activation": "-0.8%"}, {"smiles": "COc1ccc(-c2coc3c(C(=O)NC(C)C)cccc23)c(C)c1", "activation": "0.44%"}, {"smiles": "CCCc1cc(C(=O)Nc2ccc(Cl)cn2)cs1", "activation": "3.75%"}, {"smiles": "CC(C)(C)CC(=O)Nc1nc(C(N)Cc2ccc(C(F)(F)F)cc2)cs1", "note": "(configuration not stated)", "activation": "9.49% (active)"}, {"smiles": "Fc1ccccc1COc1ccccc1CNCc1ccncc1", "activation": "-1.5%"}, {"smiles": "NC(Cc1ccc(F)cc1)c1csc(Nc2nncc3ccccc23)n1", "note": "(configuration not stated)", "activation": "6.94%"}, {"smiles": "Cc1ccc(Cn2c(C)c(C(=O)NCc3ccccc3C(F)(F)F)sc2=O)cc1", "activation": "0.28%"}, {"smiles": "O=C(COC(=O)CNC(=O)c1ccco1)Nc1ccc(F)cc1", "activation": "-0.58%"}, {"smiles": "CC(C)NC(=O)C1(C)CCCCN1Cc1cccc(C(F)(F)F)c1", "note": "(configuration not stated)", "activation": "1.6%"}, {"smiles": "Cc1cc(C)cc(NS(=O)(=O)Cc2ccccc2)c1", "activation": "0.25%"}, {"smiles": "Cc1csc(NC(=O)c2ccc(-c3ccc(Cl)cc3Cl)o2)n1", "activation": "12.6% (active)"}, {"smiles": "Cc1ccc(C(=O)Nc2sc(Cc3ccc4c(c3)OCO4)c(C)c2C(N)=O)cc1", "activation": "0.85%"}, {"smiles": "CCc1ccc2c(c1)cc(CN(C(=S)Nc1ccccc1Cl)C1CC1)c1nnnn12", "activation": "12.6% (active)"}, {"smiles": "COc1ccc(C(C)=O)cc1COc1ccc(Cl)c(C)c1", "activation": "-1.85%"}, {"smiles": "O=C(Nc1cccc2ncccc12)c1ccc(-c2ccc(Cl)cc2Cl)o1", "activation": "20.2% (active)"}, {"smiles": "Cc1noc(C)c1-c1ccc(C(=O)NCc2ccncc2)c2occc12", "activation": "-0.03%"}, {"smiles": "CC(C)C(=O)Nc1c(C(=O)c2ccc(F)cc2)oc2ccccc12", "activation": "1.16%"}, {"smiles": "CC1(C(=O)Nc2cccc3c2CCCC3)CCN1C(=O)C1(c2ccccc2)CC1", "note": "(configuration not stated)", "activation": "1.08%"}, {"smiles": "N#C/C(=C(/O)COC(=O)COc1ccc(Cl)cc1)c1nc2ccccc2[nH]1", "activation": "14.5% (active)"}, {"smiles": "Cc1ccc(SCC(=O)N2CCN(c3ccc(F)cc3)CC2)cc1", "activation": "-0.3%"}, {"smiles": "COc1ccc2oc(=N)c(C(=O)Nc3ccc(Br)cc3)cc2c1", "activation": "1.15%"}, {"smiles": "CCc1nc2ccc(C(=O)NCc3ccc(OC)cc3)cn2c1N(CC)Cc1cccc(Br)c1", "activation": "-1.05%"}, {"smiles": "CCCOC(=O)c1[nH]c2c(c1C)C(=O)CC(c1cccs1)C2", "note": "(configuration not stated)", "activation": "-0.13%"}, {"smiles": "COc1cccc(C(O)c2ncc(-c3ccc4ccccc4c3)[nH]2)c1", "note": "(configuration not stated)", "activation": "-2.03%"}, {"smiles": "CC1(C(=O)NCc2ccco2)Cc2c(-c3ccc4c(c3)OCO4)ccnc2O1", "note": "(configuration not stated)", "activation": "0.01%"}]}]}
